Screening results from PubChem BioAssay.
ssDAF12 agonist: activates DAF-12 receptor from parasite S. stercoralis; activation, % at 6.8 µM; AID 652126; 370,000 tested, 1% active; HEK293 ssDAF-12/GRIP1 lit1-tk-luc reporter, luminescence; % of 3 µM dafachronic acid response;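 active = activation above the mean over all tested compounds plus 3 SD, cut at about 0.9% in these data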;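 also: 0% = DMSO-only wells and 100% = 3 µM delta7-dafachronic acid wells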
DAX1 inh-1: blocks DAX1 repression of SF-1 activated StAR promoter. HEK293T StAR-luciferase reporter, SF-1/DAX-1 repression relief. inhibition, % at 6.8 µM. 370,000 tested, 1.1% active;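 active = inhibition above the mean over all tested compounds plus 3 SD, cut at about 3.6% in these data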;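 also: 0% = DAX-1 cells with DMSO and 100% = cells lacking DAX-1 with DMSO; higher inhibition means more luminescence from relief of DAX-1 repression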
hcDAF-12 act: activators of H. contortus DAF-12 nuclear receptor; HEK293 hcDAF-12 lit1-tk-luc reporter, luminescence; 0% DMSO, 100% Δ7-dafachronic acid; AID 652067; 370,000 tested, 1.4% active; activation, % at 6.8 µM;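 active = activation above the mean of all tested compounds plus 3 SD, cut at about 5.5% in these data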;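 also: 100% = response to 3 µM Δ7-dafachronic acid high control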
hgDAF-12 ag: agonists of H. glycines DAF-12 nuclear receptor; AID 687014; HEK293 GAL4-hgDAF12 UAS-luciferase reporter, agonist luminescence; normalized to butyrate control; 370,000 tested, 1.8% active; activation, % at 6.8 µM;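 active = activation above a cutoff set at the mean of all screened compounds plus 3 SD, cut at about 10% in these data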;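 also: 0% = DMSO wells and 100% = sodium butyrate wells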
DAX1 inh-2: inhibits human nuclear receptor DAX1; 340,000 tested, 0.99% active; inhibition, % at 6.75 µM; P51843; HEK293 Gal4-DAX1 luciferase reporter, luminescence; AID 504766;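 active = inhibition above the mean over all tested compounds plus 3 SD, cut at about 4.2% in these data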;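 also: 0% = DAX1-transfected cells with DMSO and 100% = empty-vector control cells with DMSO; inhibition shows as a rise in luminescence from relieved DAX1 repression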
Target sequence (P51843 207-470 limits assumed): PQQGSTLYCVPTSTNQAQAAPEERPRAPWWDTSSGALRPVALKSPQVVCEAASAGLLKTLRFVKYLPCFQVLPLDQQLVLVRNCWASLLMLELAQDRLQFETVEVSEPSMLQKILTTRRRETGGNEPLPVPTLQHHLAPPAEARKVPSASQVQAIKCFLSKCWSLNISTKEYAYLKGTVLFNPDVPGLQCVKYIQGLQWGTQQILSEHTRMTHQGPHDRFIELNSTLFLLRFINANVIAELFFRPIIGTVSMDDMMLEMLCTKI
SMARCA2 act: SMARCA2 function activation, primary screen; MG213 cells, MMTV-luciferase reporter, dexamethasone, overnight; activation, % at 9.1 µM; 370,000 tested, 1% active; in the data active = activation above about 7.8%;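 also: 0% = vehicle wells and 100% = reference activator wells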
* hit, by the source's call; x = no result given. Shown are actives, neighbours in structure and some others; about 4.8% of the full set was active somewhere.

SMILES	ssDAF12 agonist	DAX1 inh-1	hcDAF-12 act	hgDAF-12 ag	DAX1 inh-2	SMARCA2 act
NS(=O)(=O)c1ccc(NN=C2CCCCC2)c([N+](=O)[O-])c1	-2	0	-2	-2	-1	7.8*
COC(=O)C1=C(C)N(C)C(=NCc2cc(OC)c(OC)c(OC)c2)NC1c1cccc(C(F)(F)F)c1 (stereo unspecified)	-1	1	0	1	x	0
COc1ccc(-n2c(COc3ccccc3)nnc2SCC(=O)Nc2ccccc2-c2ccccc2)cc1	-2	-1	-3	-1	x	-5
O=C(CSc1nnc(-c2cccnc2)n1C1CCCCC1)N1CCCC1	-1	0	0	3	x	-3
CC(=O)N(C)C[C@@H]1OCc2ccccc2-c2c(n(C)c3ccccc23)C(=O)N([C@@H](C)CO)C[C@@H]1C	-1	-1	0	-3	x	-3
Cc1cc(NS(=O)(=O)c2ccc(NC(=O)Cc3ccc(Cl)c(Cl)c3)cc2)on1	-1	0	0	-1	x	-3
Cn1c(=O)[nH]c2c(Br)nccc21	-1	-1	0	-1	x	-2
CCn1c(=O)cc(N2CCN(c3cccc(C(F)(F)F)c3)CC2)[nH]c1=O	-1	x	-1	9	x	x
Cn1cnc(S(=O)(=O)NCc2cccs2)c1	1.6*	0	0	1	3	0
Cc1cc(NC(=O)C(C)C)ncc1NC(=O)c1ccco1	-1	0	0	1	5.9*	-3
CC(=O)c1ccc(-c2cnc3c(NC=O)cc(-c4ccc(C(=O)N5CCOCC5)cc4)cn23)cc1	-2	-2	-3	0	x	-1
Cc1ccc(C(=O)N=c2sccn2C)cc1S(=O)(=O)N1CCOCC1	0	3.7*	1	6	0	3
CC(=O)Nc1ccc(C(=O)O)cc1	-1	1	2	2	1	1
CC(C)c1cc(C(N)=O)c(NC(=O)c2cccc(COc3ccc(Cl)cc3)c2)s1	0	1	4	13*	-5	1
CCN(CC)C(=O)N1CCC(NC(=O)c2ccccc2)CC1	-1	0	-2	3	4.7*	1
O=C(NCCN1CCOCC1)c1ccccc1N1C(=O)[C@@H]2Cc3c([nH]c4ccccc34)C(c3ccc(F)cc3)N2C1=O (stereo partly specified)	0	1	0	-2	1	0
CCn1c(SCC(=O)Nc2ccc(C)cc2)nc(O)cc1=O	-1	0	1	-1	4.5*	-6
C[C@H](CO)N1C[C@H](C)[C@@H](CN(C)C(=O)Nc2ccc3c(c2)OCO3)OCc2cn(nn2)CCCC1=O	0	0	2	-2	x	0
COc1ccccc1Cc1c(-c2ccc(F)cc2)nc2c3ccccc3ccn12	0	0	5.8*	5	x	-1
CC(C)n1nnnc1C1(C)CCSCC(=O)N1Cc1cccc(C(F)(F)F)c1 (stereo unspecified)	-1	-1	-2	2	x	-2
c1ccc(-c2nc(-c3cccnc3)cs2)cc1	0	1	3	5	1	7
O=C(Cc1cccs1)Nc1ccccc1	0	0	0	2	0	0
CC(C)(C)OC(=O)N1CCC(N[C@@H](Cc2c[nH]c3ccccc23)C(=O)NCC(c2ccccc2)c2ccccc2)(C(=O)NC2CCCCC2)CC1	-2	x	2	-1	x	x
CSCCC(NC(=O)c1ccco1)C(=O)Nc1ccc(C)cn1 (stereo unspecified)	0	3.8*	3	2	3	-1
CCCCCC1CCC(c2ccc(/C(N)=N/O)cc2)CC1 (stereo unspecified)	-1	0	1	-2	5.5*	3
SMILES	ssDAF12 agonist	DAX1 inh-1	hcDAF-12 act	hgDAF-12 ag	DAX1 inh-2	SMARCA2 act
CCOC(=O)CCc1c(C)nc(SCc2ccc(C(=O)O)cc2)c(C#N)c1C	-1	0	-1	-1	6.0*	-2
O=C(Nc1ccc(F)cc1)OCc1cn(Cc2ccc(F)c(F)c2)nn1	-1	1	-1	-3	x	0
Cc1cc(Br)c2nc(-c3cccc(Br)c3)c(Cc3cccc(Cl)c3)n2c1	1	1	5	-3	x	5
CS(=O)(=O)Nc1ccc(-c2cnc3cccnn23)cc1	-1	-1	1	12*	x	-2
CC1CCN(c2ccc(NC(=O)c3cccnc3Cl)cc2)CC1	-1	1	0	12*	2	1
C(=N\Nc1ccccc1)/c1ccc(N2CCOCC2)cc1	1.2*	2	4	13*	2	2
Cc1cc(O)c(C2=Nc3ccccc3SC(c3ccc(Cl)cc3)C2)c(=O)o1 (stereo unspecified)	0	0	6.1*	6	2	0
Cc1cccc(C)c1NC(=O)C1C(c2ccc3c(c2)OCO3)=Nc2ccccc2N1C(=O)c1cccc(C(F)(F)F)c1 (stereo unspecified)	0	-1	2	4	x	-7
O=S1(=O)c2ccc(N3CCC[C@@H]3CO)cc2O[C@@H]2CCN1C2	-1	-1	0	2	x	-1
CC(C)c1ccccc1NC(=O)COC(=O)COc1ccccc1[N+](=O)[O-]	1.9*	0	-1	3	3	-2
COc1ccc(C(CNC(=O)Cc2ccccc2Cl)N2CCCCC2)cc1 (stereo unspecified)	-1	0	0	0	1	-3
O=C(CNS(=O)(=O)c1ccc(Br)s1)N1CCN(c2ccccn2)CC1	-2	-2	-1	-2	x	-2
CCn1c2ccccc2c2nnc(SCC(=O)NC(CC(C)C)C(=O)OC)nc21 (stereo unspecified)	-1	0	-1	1	1	7.8*
CC(C)(C)OC(=O)N[C@H]1C=C[C@@H](CC(=O)OCC(F)(F)F)C1	0	2	0	6	x	4
Cc1ccccc1C1CCC2(CC1)CCN(CC[C@@H](O)c1ccccc1)C2=O (stereo partly specified)	-2	x	-1	2	x	x
COc1cc(C(C)=O)ccc1OCc1cc(C(=O)N(C)CCC2CCCCO2)no1 (stereo unspecified)	1.1*	1	4	10	2	7
O=S(=O)(c1c(Cl)sc(Cl)c1Br)N1CCCC1	1.5*	0	-1	-1	0	3
NC(=O)COC(=O)c1cc(=O)[nH]c2ccccc12	1	0	0	-1	2	-2
C[C@H]1CN(C(=O)OC(C)(C)C)CCN1c1ccc(Br)c(C#N)c1	-2	-2	-2	-2	x	-3
CCCOC(=O)c1ccc(NC(=O)CC(C)(C)C)cc1	0	3.8*	4	13*	2	6
ON=C1c2ccccc2-c2ccccc21	-1	1	2	4	1	-1
